# ± gives the standard deviation.
# Tested on: THP-1 macrophages infected with Mycobacterium tuberculosis H37Rv
# Experiment: intracellular M.tb growth inhibition relative to DMSO (0) and 4 uM bedaquiline (100); higher = stronger inhibition of intracellular bacterial growth
# Settings: 10 µM; 4 days
# Procedure: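 OICR kinase inhibitor library screened in duplicate at 10 uM against THP-1 macrophages (PMA-differentiated) infected with M. tuberculosis H37Rv-pTEC27 (tdTomato RFP), 4 days at 37 C. Rows with complete host cell loss (placeholder inhibition 0, cell loss 100) were removed.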
row,Structure (SMILES),intracellular M.tb growth inhibition
1,COc1cc2ncnc(Nc3ccc(O)cc3)c2cc1OC [Janex-1],-138 ± 210%
2,O=c1oc2c(O)c(O)cc3c(=O)oc4c(O)c(O)cc1c4c23 [Ellagic acid],-20.9 ± 30%
3,Nc1ncnc(Nc2ccc(OCc3ccccc3)c(Cl)c2)c1/C=N/OCCN1CCOCC1,55.9 ± 12%
4,Oc1cccc(-c2nc(N3CCOCC3)c3oc4ncccc4c3n2)c1,-62.7 ± 17%
5,FC(F)(F)c1ccc(/C=C/c2nc(COc3ccc(CCCCn4ccnn4)cc3)co2)cc1 [Mubritinib],-50.5 ± 170%
6,O=c1[nH]nc(Sc2ncc([N+](=O)[O-])s2)n1-c1ccc2c(c1)OCCO2,-22.3 ± 6%
7,NS(=O)(=O)c1nn2cc(-c3ccccc3)nc2s1,42.3 ± 16%
8,CO[C@@H](C(=O)N1Cc2[nH]nc(NC(=O)c3ccc(N4CCN(C)CC4)cc3)c2C1)c1ccccc1,-228 ± 250%
9,COc1cc(/C=C(\C#N)C(N)=O)cc(CSc2nc3ccccc3s2)c1O,21 ± 6.4%
10,COc1cc(CCc2cc(NC(=O)c3ccc(N4CC(C)NC(C)C4)cc3)n[nH]2)cc(OC)c1 (stereo not given),-216 ± 180%
11,C[C@]1(O)C[C@@H](c2nc(-c3ccc4ccc(-c5ccccc5)nc4c3)c3c(N)nccn32)C1,39.2 ± 24%
12,Nc1nccc(-c2c(-c3ccc(F)cc3)ncn2C2CCCCC2)n1,42.4 ± 13%
13,CN1CCC(CNc2ccc3ncc(-c4cccc(OC(F)(F)F)c4)n3n2)CC1,89.1 ± 24%
14,Cc1cc(F)c(Nc2ncnc3cc(OCc4ccccc4)ccc23)cc1O,38.8 ± 33%
15,O=C1NC(=O)[C@@H](c2cn3c4c(cccc24)CCC3)[C@@H]1c1c[nH]c2ccccc12,-118 ± 200%
